Data: PubChem BioAssay (Tox21)
Inconclusive results are not listed. Activity calls are given as the source filed them. Unless noted, the call rests on the fitted dose curve; in most records, active means well fitted curve in the direction sought with a large enough effect in the repeat runs; inconclusive means weak or mixed curves; inactive means no such curve, though single readings can be large; an effect the other way counts as inactive or inconclusive.

Columns and labels:
[1] = qHTS RealTime-Glo MT Cell Viability Assay in HEK293 cells - 0 hour (AID 1224880); further: top concentration of the series differs between compounds; nearly all actives have a fitted effect of over 45% in size
Method in brief: (§1)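 600 HEK293 cells per well, dispensed already mixed with RealTime-Glo MT reagents. Compound dosing came 5 h later. The same wells were read for luminescence at 0, 8, 16, 24, 32 and 40 h of exposure at 37 C.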

[2] = A CellTox Green Cytotoxicity Assay to monitor cytotoxicity in HEK293 cells - 32 hour (AID 1224881); further: nearly all actives have a fitted effect of over 40% in size
Method in brief: (§2)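 Dead-cell fluorescence measured kinetically: asymmetric cyanine dye, HEK293, 600 cells/well, 5 h settle, 23 nL cpd/DMSO, 37 C, reads 0–40 h every 8 h.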

[3] = A CellTox Green Cytotoxicity Assay to monitor cytotoxicity in HepG2 cells - 0 hour (AID 1224882); further: nearly all actives have a fitted effect of over 35% in size
Method in brief: (§3)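 First, HepG2 cells (600/well) mixed with reagent were plated; second, after 5 h at 37 C they received compounds via pintool; third, fluorescence was measured at 0 h through 40 h at 8 h intervals.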

[4] = A CellTox Green Cytotoxicity Assay to monitor cytotoxicity in HepG2 cells - 32 hour (AID 1224883); further: nearly all actives have a fitted effect of over 50% in size
Method in brief: as §3

[5] = A CellTox Green Cytotoxicity Assay to monitor cytotoxicity in HEK293 cells - 8 hour (AID 1224884); further: nearly all actives have a fitted effect of over 35% in size
Method in brief: as §2

[6] = qHTS RealTime-Glo MT Cell Viability Assay in HepG2 cells - 16 hour (AID 1224885); further: nearly all actives have a fitted effect of over 50% in size
Method in brief: (§4)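 Cell number in HepG2 cultures estimated from NanoLuc luminescence generated by metabolic reduction of a prosubstrate by living cells. The homogeneous, nonlytic format allowed repeated reads at 0, 8, 16, 24, 32 and 40 h of compound exposure.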

[7] = qHTS RealTime-Glo MT Cell Viability Assay in HEK293 cells - 24 hour (AID 1224886); further: nearly all actives have a fitted effect of over 50% in size; further: potency means the concentration at half of the fitted maximal effect
Method in brief: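 Homogeneous bioluminescent viability format in HEK293 cells (600 cells/well). Following 5 h at 37 C/5% CO2, 23 nL compound was pintooled; the signal was measured repeatedly during 40 h incubation.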

[8] = qHTS RealTime-Glo MT Cell Viability Assay in HEK293 cells - 8 hour (AID 1224887); further: nearly all actives have a fitted effect of over 50% in size; further: potency means the concentration at half of the fitted maximal effect
Method in brief: as §1

[9] = A CellTox Green Cytotoxicity Assay to monitor cytotoxicity in HEK293 cells - 16 hour (AID 1224888); further: nearly all actives have a fitted effect of over 35% in size
Method in brief: as §2

[10] = qHTS RealTime-Glo MT Cell Viability Assay in HepG2 cells - 0 hour (AID 1224889); further: nearly all actives have a fitted effect of over 50% in size
Method in brief: as §4

[11] = A CellTox Green Cytotoxicity Assay to monitor cytotoxicity in HepG2 cells - 8 hour (AID 1224890); further: nearly all actives have a fitted effect of over 45% in size
Method in brief: as §3

[12] = qHTS assay to identify small molecule antagonists of the estrogen receptor alpha (ER-alpha) signaling pathway using the BG1 cell line in the presence of 0.1 nM 17-beta-estradiol - cell viability counter screen (AID 1259241); further: nearly all actives have a fitted effect of over 40% in size
Method in brief: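 Cells were plated and left 24 hr, compounds in DMSO were pinned in, 17beta-estradiol was added to 0.1 nM final, and after 22 hr CellTiter-Fluor reagent was added for 30 min before fluorescence was read.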

[13] = qHTS assay to identify small molecule antagonists of the androgen receptor (AR) signaling pathway using the MDA cell line in the presence of 0.5 nM R1881 - cell viability counter screen (AID 1259242); further: nearly all actives have a fitted effect of over 45% in size
Method in brief: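 qHTS format. MDA-kb2 (MMTV-luc, AR/GR responsive) + cpd + 0.5 nM R1881 final, 16 hr 37C/0% CO2 → CellTiter-Fluor 30 min → fluorescence intensity.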

[14] = target: Estrogen receptor (Homo sapiens) (UniProt P03372); test: qHTS assay to identify small molecule antagonists of the estrogen receptor alpha (ER-alpha) signaling pathway using the BG1 cell line in the presence of 0.1 nM 17-beta-estradiol (AID 1259244); further: nearly all actives have a fitted effect of over 50% in size
Sequence of Estrogen receptor (Homo sapiens) (P03372 whole entry, looked up): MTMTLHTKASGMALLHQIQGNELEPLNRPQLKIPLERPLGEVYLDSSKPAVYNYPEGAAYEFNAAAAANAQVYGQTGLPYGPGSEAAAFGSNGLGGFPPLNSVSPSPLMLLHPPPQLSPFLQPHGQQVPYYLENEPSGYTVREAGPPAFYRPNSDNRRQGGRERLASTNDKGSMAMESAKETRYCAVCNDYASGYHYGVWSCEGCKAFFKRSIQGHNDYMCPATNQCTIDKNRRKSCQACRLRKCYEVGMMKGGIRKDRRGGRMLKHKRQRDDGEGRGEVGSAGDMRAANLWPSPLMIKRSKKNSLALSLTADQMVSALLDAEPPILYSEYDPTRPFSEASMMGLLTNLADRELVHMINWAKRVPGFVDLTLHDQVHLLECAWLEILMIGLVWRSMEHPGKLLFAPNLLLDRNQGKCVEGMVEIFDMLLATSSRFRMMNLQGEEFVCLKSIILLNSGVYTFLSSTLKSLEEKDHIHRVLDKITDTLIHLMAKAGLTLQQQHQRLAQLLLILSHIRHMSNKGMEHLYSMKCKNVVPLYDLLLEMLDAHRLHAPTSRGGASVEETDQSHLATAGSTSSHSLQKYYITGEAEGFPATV
Method in brief: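 Reporter is a stably transfected luciferase under four estrogen responsive elements in VM7Luc4E2 cells expressing native full-length ER-alpha; inhibition of 0.1 nM (final) 17beta-estradiol-driven signal over 22 h is read by luminescence.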

[15] = qHTS assay to identify small molecule HDAC inhibitors (AID 1259364);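 further: wild-type HCT-116 cells with endogenous class I/II HDAC activity; top concentration of the series differs between compounds; nearly all actives have a fitted effect of over 45% in size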
Method in brief: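 Quantitative high-throughput format: overnight-seeded HCT-116 cells got compounds for 2 hr at 37C; HDAC-Glo I/II reagent added, 30 min RT, luminescence measured.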

[16] = qHTS assay to identify small molecule HDAC inhibitors - cell viability counter screen (AID 1259365)
Method in brief: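 Counter screen in wild-type HCT-116 cells: compounds dissolved in DMSO are pin-transferred onto overnight-plated cells and left 2hr at 37C. ATP-based CellTiter-Glo luminescence then measures viable cells.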

[17] = qHTS assay to identify small molecule agonists of the sonic hedgehog signaling (Shh) pathway - cell viability counter screen (AID 1259366); further: nearly all actives have a fitted effect of over 50% in size; further: potency means the concentration at half of the fitted maximal effect
Method in brief: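 Cells are plated at 2,000 per well and left 4hr at 37C, 5% CO2 before compound addition. After 23hr of treatment, CellTiter-Fluor reagent is added for 1hr at 37C and fluorescence is measured.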

[18] = qHTS assay to identify small molecule antagonists of the sonic hedgehog signaling (Shh) pathway - cell viability counter screen (AID 1259367); further: nearly all actives have a fitted effect of over 55% in size
Method in brief: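 Tox21 library chemicals were tested on a Gli1-Luc NIH/3T3 clone (2,000 cells/well) stimulated by conditioned medium; viability was quantified as fluorescence from CellTiter-Fluor reagent added at 23 hr.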

[19] = qHTS assay to identify small molecule phospholipidosis (PLD) inducers (AID 1259344; active means well fitted curve in the direction sought with a large enough effect; an effect the other way counts as inactive or inconclusive)
Method in brief: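 Image-based: LipidTOX Red pit count/intensity per well and per cell; HepG2, 24 h compound at 37 C, PFA fixation, Hoechst counterstain.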

[20] = target: Androgen receptor (Homo sapiens) (UniProt P10275); test: qHTS assay to identify small molecule antagonists of the androgen receptor (AR) signaling pathway using the MDA cell line in the presence of 0.5 nM R1881 (AID 1259243); further: nearly all actives have a fitted effect of over 50% in size
Sequence of Androgen receptor (Homo sapiens) (P10275 whole entry, looked up): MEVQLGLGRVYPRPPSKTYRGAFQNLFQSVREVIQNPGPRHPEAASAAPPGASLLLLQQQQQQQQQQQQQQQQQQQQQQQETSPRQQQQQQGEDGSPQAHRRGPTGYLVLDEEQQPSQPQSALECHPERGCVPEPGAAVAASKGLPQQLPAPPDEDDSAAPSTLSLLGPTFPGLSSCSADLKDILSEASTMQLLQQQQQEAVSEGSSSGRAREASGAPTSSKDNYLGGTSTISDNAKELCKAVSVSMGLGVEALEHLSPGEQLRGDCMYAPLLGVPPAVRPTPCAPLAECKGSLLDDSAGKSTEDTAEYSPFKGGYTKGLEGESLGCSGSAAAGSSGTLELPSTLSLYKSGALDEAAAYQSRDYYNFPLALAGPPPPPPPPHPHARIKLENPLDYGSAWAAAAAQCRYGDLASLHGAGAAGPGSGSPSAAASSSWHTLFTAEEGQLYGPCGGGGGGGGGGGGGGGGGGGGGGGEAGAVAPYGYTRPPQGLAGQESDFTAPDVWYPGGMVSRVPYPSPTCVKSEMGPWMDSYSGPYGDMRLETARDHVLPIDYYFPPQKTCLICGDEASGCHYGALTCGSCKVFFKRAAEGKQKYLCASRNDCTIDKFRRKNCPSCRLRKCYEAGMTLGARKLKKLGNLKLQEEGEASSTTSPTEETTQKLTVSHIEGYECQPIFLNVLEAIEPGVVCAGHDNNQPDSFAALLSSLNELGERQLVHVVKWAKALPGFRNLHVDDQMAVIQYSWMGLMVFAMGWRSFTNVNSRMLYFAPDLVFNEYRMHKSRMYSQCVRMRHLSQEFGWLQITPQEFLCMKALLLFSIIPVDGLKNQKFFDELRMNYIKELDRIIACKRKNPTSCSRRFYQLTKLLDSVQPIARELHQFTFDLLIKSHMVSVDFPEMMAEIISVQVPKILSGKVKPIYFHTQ
Method in brief: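 Antagonist mode quantitative HTS in MDA-kb2 MMTV-luciferase cells, agonist R1881 at 0.5 nM final, 16 hr exposure at 37C and 0% CO2, luminescent detection.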
On the % scale 0 is the no-effect control and ±100 the full control effect.

COc1cc(Cl)c(OC)cc1Cl
inactive: Potency [1] | Potency [2] | Potency [3] | Potency [4] | Potency [5] | Potency [6] | Potency [7] | Potency [8] | Potency [9] | Potency [10] | Potency [11] | Potency [12] | Potency [13] | Potency [14] | Potency [15] | Potency [16] | Potency [17] | Potency [18]

CCCN(CCC)c1c([N+](=O)[O-])cc(S(C)(=O)=O)cc1[N+](=O)[O-]
inactive: Potency [1] | Potency [2] | Potency [3] | Potency [4] | Potency [5] | Potency [6] | Potency [9] | Potency [10] | Potency [11] | Potency [12] | Potency [13] | Potency [14] | Potency [15] | Potency [16] | Potency [17] | Potency [18]
active: Potency [7] 13.8 µM | Potency [8] 13.8 µM

CCCN(CCCl)c1c([N+](=O)[O-])cc(C(F)(F)F)cc1[N+](=O)[O-]
active: Potency [8] 38.9 µM
inactive: Potency [1] | Potency [2] | Potency [3] | Potency [4] | Potency [5] | Potency [6] | Potency [7] | Potency [9] | Potency [10] | Potency [11] | Potency [12] | Potency [13] | Potency [14] | Potency [15] | Potency [16] | Potency [17] | Potency [18]

ClC=C(Cl)Cl
inactive: Potency [1] | Potency [2] | Potency [3] | Potency [4] | Potency [5] | Potency [6] | Potency [7] | Potency [8] | Potency [9] | Potency [10] | Potency [11] | Potency [12] | Potency [13] | Potency [14] | outcome [19] | Potency [15] | Potency [16] | Potency [17] | Potency [18]

O=Cc1ccc2c(c1)OCO2
inactive: Potency [1] | Potency [2] | Potency [3] | Potency [4] | Potency [5] | Potency [6] | Potency [7] | Potency [8] | Potency [9] | Potency [10] | Potency [11] | Potency [12] | Potency [13] | Potency [15] | Potency [16] | Potency [17]

CC(Cl)Cl
inactive: Potency [1] | Potency [2] | Potency [3] | Potency [4] | Potency [5] | Potency [6] | Potency [7] | Potency [8] | Potency [9] | Potency [10] | Potency [11] | Potency [12] | Potency [13] | Potency [14] | Potency [15] | Potency [16] | Potency [17]

C=CC(=O)OCCCCO
active: Potency [17] 61.1 µM
inactive: Potency [1] | Potency [2] | Potency [3] | Potency [4] | Potency [5] | Potency [6] | Potency [7] | Potency [8] | Potency [9] | Potency [10] | Potency [11] | Potency [12] | Potency [13] | Potency [14] | Potency [15] | Potency [16]

COc1cc(CC(C)N)cc2c1OCO2 (configuration not stated)
inactive: Potency [1] | Potency [2] | Potency [3] | Potency [4] | Potency [5] | Potency [6] | Potency [7] | Potency [8] | Potency [9] | Potency [10] | Potency [11] | Potency [12] | Potency [13] | Potency [14] | outcome [19] | Potency [15] | Potency [16] | Potency [17]

C[C@]12CC[C@H]3[C@@H](CCC4=CC(=O)CC[C@@H]43)[C@@H]1CC[C@@H]2OC(=O)CCC1CCCCC1
inactive: Potency [1] | Potency [2] | Potency [3] | Potency [4] | Potency [5] | Potency [6] | Potency [7] | Potency [8] | Potency [9] | Potency [10] | Potency [11] | Potency [12] | Potency [13] | Potency [20] | Potency [14] | Potency [15] | Potency [16] | Potency [17] | Potency [18]

CCCCCC[N+](=O)[O-]
inactive: Potency [1] | Potency [2] | Potency [3] | Potency [4] | Potency [5] | Potency [6] | Potency [7] | Potency [8] | Potency [9] | Potency [10] | Potency [11] | Potency [12] | Potency [13] | Potency [20] | Potency [15] | Potency [16] | Potency [17] | Potency [18]

C[C@H]1CNCCc2ccc(Cl)cc21
inactive: Potency [1] | Potency [2] | Potency [3] | Potency [4] | Potency [5] | Potency [6] | Potency [7] | Potency [8] | Potency [9] | Potency [10] | Potency [11] | Potency [12] | Potency [13] | Potency [14] | PLD induction [19] 0.0663% [at 7.66 µM] | Potency [15] | Potency [16] | Potency [17] | Potency [18]

COC(=O)C(Cl)C(=O)OC
inactive: Potency [1] | Potency [2] | Potency [3] | Potency [4] | Potency [5] | Potency [6] | Potency [7] | Potency [8] | Potency [9] | Potency [10] | Potency [11] | Potency [12] | Potency [13] | outcome [19] | Potency [15] | Potency [16] | Potency [17] | Potency [18]

CCCCCCCCCC(=O)O[C@H]1CC[C@H]2[C@@H]3CCC4=CC(=O)CC[C@@H]4[C@H]3CC[C@]12C
inactive: Potency [1] | Potency [2] | Potency [3] | Potency [4] | Potency [5] | Potency [6] | Potency [7] | Potency [8] | Potency [9] | Potency [10] | Potency [11] | Potency [12] | Potency [13] | Potency [14] | outcome [19] | Potency [15] | Potency [16] | Potency [17] | Potency [18]

CC(C)N(CCC(C(N)=O)(c1ccccc1)c1ccccn1)C(C)C (configuration not stated)
inactive: Potency [1] | Potency [2] | Potency [3] | Potency [4] | Potency [5] | Potency [6] | Potency [7] | Potency [8] | Potency [9] | Potency [10] | Potency [11] | Potency [12] | Potency [13] | outcome [19] | Potency [15] | Potency [16] | Potency [17]

CCCCCCC#N
inactive: Potency [1] | Potency [2] | Potency [3] | Potency [4] | Potency [5] | Potency [6] | Potency [7] | Potency [8] | Potency [9] | Potency [10] | Potency [11] | Potency [12] | Potency [13] | Potency [14] | Potency [15] | Potency [16] | Potency [17] | Potency [18]

C=CCCl
inactive: Potency [1] | Potency [2] | Potency [3] | Potency [4] | Potency [5] | Potency [6] | Potency [7] | Potency [8] | Potency [9] | Potency [10] | Potency [11] | Potency [12] | Potency [13] | Potency [14] | Potency [15] | Potency [16] | Potency [17] | Potency [18]
